Where “and” joins values, the source holds several entries; their conditions need not be identical. Equal values may be shown once. Inconclusive results are not listed. Entries that show only a call come without a potency. Some compounds were tested as several samples or in several runs, with calls that do not always agree. Calls of active or inactive are those of the source. Unless noted, calls come from the whole dose curve; as a rule, active = well fitted curve in the direction sought with a large enough effect in the repeat runs; inconclusive = weak or mixed curves; inactive = no such curve, though single readings can be large; an effect the other way counts as inactive or inconclusive.
Key:
[1] = qHTS RealTime-Glo MT Cell Viability Assay in HepG2 cells - 16 hour (AID 1224885); note: nearly all actives have a fitted effect of over 50% in size
In short: (§1)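 qHTS, HepG2, 600 cells/well, RealTime-Glo (NanoLuc + prosubstrate) added with cells; 5 h preincubation; DMSO compound addition; 37 C; luminescence at 0/8/16/24/32/40 h.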

[2] = qHTS RealTime-Glo MT Cell Viability Assay in HEK293 cells - 24 hour (AID 1224886); note: nearly all actives have a fitted effect of over 50% in size; note: potency is the fitted concentration of half-maximal effect
In short: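 Assay medium contained NanoLuc luciferase plus cell-permeant prosubstrate, added with HEK293 cells at 600 cells/well. After 5 h at 37 C/5% CO2 compounds were added; plates stayed at 37 C for 40 h with serial luminescence reads.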

[3] = qHTS RealTime-Glo MT Cell Viability Assay in HEK293 cells - 8 hour (AID 1224887); note: top concentration of the series differs between compounds; nearly all actives have a fitted effect of over 50% in size
In short: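 HEK293 cells mixed with RealTime-Glo reagents (NanoLuc plus cell-permeant prosubstrate) at 600 cells/well, preincubated 5 h at 37 C/5% CO2, then given 23 nL compound in DMSO. Nonlytic luminescence from viable cells was read at 0, 8, 16, 24, 32 and 40 h.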

[4] = A CellTox Green Cytotoxicity Assay to monitor cytotoxicity in HEK293 cells - 16 hour (AID 1224888); note: nearly all actives have a fitted effect of over 35% in size
In short: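 HEK293 cells premixed with CellTox Green dye were seeded at 600 cells/well and left 5 h at 37 C/5% CO2 before pin transfer of 23 nL compound in DMSO. Fluorescence from dye bound to dead-cell DNA was read during 40 h treatment.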

[5] = qHTS RealTime-Glo MT Cell Viability Assay in HepG2 cells - 0 hour (AID 1224889); note: nearly all actives have a fitted effect of over 50% in size
In short: as §1

[6] = A CellTox Green Cytotoxicity Assay to monitor cytotoxicity in HepG2 cells - 8 hour (AID 1224890); note: nearly all actives have a fitted effect of over 45% in size; note: potency is the fitted concentration of half-maximal effect
In short: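 HepG2 cells were seeded together with the CellTox Green dye at 600 cells/well, left 5 h at 37 C/5% CO2, then given compounds in DMSO. Fluorescence from dye bound to dead-cell DNA was read repeatedly over 40 h of treatment at 37 C.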

[7] = qHTS assay to identify small molecule antagonists of the androgen receptor (AR) signaling pathway using the MDA cell line in the presence of 0.5 nM R1881 - cell viability counter screen (AID 1259242); note: nearly all actives have a fitted effect of over 45% in size
In short: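 MDA-kb2 cells (human breast carcinoma, stably carrying MMTV-luciferase reporter) were exposed to compounds with 0.5 nM R1881 (final) for 16 hr at 37C, 0% CO2; viability then read as live-cell protease fluorescence (CellTiter-Fluor, 30 min) in the same wells.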

[8] = molecular target: Estrogen receptor (Homo sapiens) (UniProt P03372); assay: qHTS assay to identify small molecule antagonists of the estrogen receptor alpha (ER-alpha) signaling pathway using the BG1 cell line in the presence of 0.1 nM 17-beta-estradiol (AID 1259244); note: nearly all actives have a fitted effect of over 50% in size
In short: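 VM7Luc4E2 cells (endogenous full-length ER-alpha, stable 4xERE-luciferase) were grown 5 days in phenol red-free medium with charcoal-stripped FBS, then exposed 22 h at 37C to compounds plus 0.1 nM (final) 17beta-estradiol; ONE-Glo luminescence read-out.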

[9] = qHTS assay to identify small molecule HDAC inhibitors (AID 1259364); note: nearly all actives have a fitted effect of over 45% in size; note: potency is the fitted concentration of half-maximal effect
In short: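 Wild-type HCT-116 cells were plated overnight, exposed to compounds for 2 h at 37 °C, then given HDAC-Glo class I/II luminogenic reagent for 30 min at room temperature before luminescence was read.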

[10] = qHTS assay to identify small molecule HDAC inhibitors - cell viability counter screen (AID 1259365)
In short: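 Following a 2hr exposure of overnight-plated wild-type HCT-116 cells to DMSO-delivered compounds, CellTiter-Glo was added and luminescence recorded after 30min at room temperature.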

[11] = qHTS assay to identify small molecule agonists of the sonic hedgehog signaling (Shh) pathway - cell viability counter screen (AID 1259366); note: nearly all actives have a fitted effect of over 50% in size
In short: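 After a 4hr attachment at 37C, NIH/3T3 cells bearing an integrated Gli1-driven luciferase reporter were dosed with compounds. Treatment lasted 24hr, with the final hour including CellTiter-Fluor for a fluorescence viability measurement.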

[12] = qHTS assay to identify small molecule antagonists of the sonic hedgehog signaling (Shh) pathway - cell viability counter screen (AID 1259367); note: nearly all actives have a fitted effect of over 55% in size
In short: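 Using CellTiter-Fluor, viability of Gli1-Luc reporter 3T3 cells is read by fluorescence in the wells used for the Shh luciferase assay. Treatment lasts 23 hr with conditioned medium, then reagent 1 hr at 37C.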

[13] = qHTS assay to identify small molecule agonists of the sonic hedgehog signaling (Shh) pathway (AID 1259368; calls by dose curve; note: series mostly up to about 92 µM; nearly all actives have a fitted effect of over 15% in size)
In short: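 NIH/3T3-derived 3T3Gli1-Luc cells carrying a stably integrated Gli1 response element–firefly luciferase reporter were plated, left 4 hr at 37 C, then given compounds in DMSO for 24 hr. Luminescence was read 30 min after adding luciferase reagent.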

[14] = qHTS assay to identify small molecule antagonists of the sonic hedgehog signaling (Shh) pathway (AID 1259369; calls by dose curve; note: nearly all actives have a fitted effect of over 45% in size; note: potency is the fitted concentration of half-maximal effect)
In short: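 NIH/3T3-derived 3T3Gli1-Luc cells with stably integrated Gli1-Luc reporter were preincubated 4hr at 37 C, then given compounds in DMSO plus Shh conditioned medium and incubated 24hr. Firefly luciferase luminescence read after 30min reagent at room temperature.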

[15] = qHTS assay to identify small molecule agonists of the androgen receptor (AR) signaling pathway in the presence of an antagonist - cell viability counter screen (AID 1259379); note: series mostly up to about 92 µM; nearly all actives have a fitted effect of over 25% in size
In short: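 MDA-kb2 human breast carcinoma cells (stable MMTV-luciferase, AR/GR responsive) were seeded 3,000 cells/well, pre-incubated 5 hr at 37C without CO2, then given 3.0uM nilutamide and compounds at 15 concentrations for 16 hr. Viability was read by CellTiter-Fluor fluorescence.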

[16] = molecular target: Estrogen receptor beta (Homo sapiens) (UniProt Q92731); assay: qHTS assay to identify small molecule agonists of the estrogen receptor beta (ER-beta) signaling pathway (AID 1259377; active = well fitted activation curve with a large enough effect in the signal ratio in the repeat runs, not every such curve was filed as active; the % refers to the signal ratio)
In short: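 In HEK293T cells bearing a UAS-beta-lactamase reporter under ER-beta control, DMSO-delivered compounds were incubated for 16 hr at 37C. Activity was detected as fluorescence 2 hours after LiveBLAzer B/G FRET substrate addition.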

[17] = qHTS assay to identify small molecule antagonists of the estrogen receptor alpha (ER-alpha) signaling pathway using the BG1 cell line in the presence of 0.1 nM 17-beta-estradiol - cell viability counter screen (AID 1259241); note: nearly all actives have a fitted effect of over 40% in size
In short: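 Measures cytotoxicity alongside the ER-alpha antagonist readout: VM7Luc4E2 cells, charcoal-stripped serum, 0.1 nM 17beta-estradiol final, 22 hr compound incubation at 37C, CellTiter-Fluor fluorescence.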

[18] = molecular target: Estrogen receptor beta (Homo sapiens) (UniProt Q92731); assay: qHTS assay to identify small molecule antagonists of the estrogen receptor beta (ER-beta) signaling pathway (AID 1259378; active = well fitted inhibition curve with a large enough effect in the signal ratio in the repeat runs, not every such curve was filed as active; the % refers to the signal ratio)
In short: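 Antagonist mode: compounds added to beta-lactamase reporter HEK293T ER-beta-UAS cells stimulated with E2 (1nM final), 16 hr at 37C. LiveBLAzer B/G FRET substrate, 2 hours room temperature, fluorescence read-out.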

[19] = molecular target: Androgen receptor (Homo sapiens) (UniProt P10275); assay: qHTS assay to identify small molecule antagonists of the androgen receptor (AR) signaling pathway using the MDA cell line in the presence of 0.5 nM R1881 (AID 1259243); note: nearly all actives have a fitted effect of over 50% in size; note: potency is the fitted concentration of half-maximal effect
In short: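 MDA-kb2 human breast carcinoma cells carrying an MMTV-luciferase reporter (AR- and GR-responsive) were plated, rested 5 hr at 37C, dosed with compounds, then stimulated with 0.5 nM R1881 (final) for 16 hr; luminescence was read after ONE-Glo.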

[20] = qHTS assay to identify small molecule phospholipidosis (PLD) inducers (AID 1259344; active = well fitted curve in the direction sought with a large enough effect; an effect the other way counts as inactive or inconclusive)
In short: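 Fluorescent phospholipid staining (LipidTOX Red) measured by automated microscopy in fixed HepG2 cells after 24 h treatment; nuclei counterstained with Hoechst 33342; amiodarone as reference inducer.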

Sequence of Estrogen receptor (Homo sapiens) (P03372 whole entry, looked up): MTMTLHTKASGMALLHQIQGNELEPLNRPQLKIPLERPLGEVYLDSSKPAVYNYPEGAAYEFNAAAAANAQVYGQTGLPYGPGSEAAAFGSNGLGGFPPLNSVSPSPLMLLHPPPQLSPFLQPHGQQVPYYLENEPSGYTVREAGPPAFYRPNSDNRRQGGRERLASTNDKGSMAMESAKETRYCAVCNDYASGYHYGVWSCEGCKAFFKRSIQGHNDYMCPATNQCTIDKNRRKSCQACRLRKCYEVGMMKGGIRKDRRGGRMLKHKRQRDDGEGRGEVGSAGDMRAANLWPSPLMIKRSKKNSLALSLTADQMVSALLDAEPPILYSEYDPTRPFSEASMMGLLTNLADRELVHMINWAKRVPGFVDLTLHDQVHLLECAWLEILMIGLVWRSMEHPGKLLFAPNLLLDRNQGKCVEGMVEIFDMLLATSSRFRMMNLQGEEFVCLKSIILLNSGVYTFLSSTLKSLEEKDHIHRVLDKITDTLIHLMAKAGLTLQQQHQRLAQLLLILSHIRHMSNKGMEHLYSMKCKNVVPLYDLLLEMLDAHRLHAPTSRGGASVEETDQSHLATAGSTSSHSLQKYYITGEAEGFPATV
Sequence of Estrogen receptor beta (Homo sapiens) (Q92731 whole entry, looked up): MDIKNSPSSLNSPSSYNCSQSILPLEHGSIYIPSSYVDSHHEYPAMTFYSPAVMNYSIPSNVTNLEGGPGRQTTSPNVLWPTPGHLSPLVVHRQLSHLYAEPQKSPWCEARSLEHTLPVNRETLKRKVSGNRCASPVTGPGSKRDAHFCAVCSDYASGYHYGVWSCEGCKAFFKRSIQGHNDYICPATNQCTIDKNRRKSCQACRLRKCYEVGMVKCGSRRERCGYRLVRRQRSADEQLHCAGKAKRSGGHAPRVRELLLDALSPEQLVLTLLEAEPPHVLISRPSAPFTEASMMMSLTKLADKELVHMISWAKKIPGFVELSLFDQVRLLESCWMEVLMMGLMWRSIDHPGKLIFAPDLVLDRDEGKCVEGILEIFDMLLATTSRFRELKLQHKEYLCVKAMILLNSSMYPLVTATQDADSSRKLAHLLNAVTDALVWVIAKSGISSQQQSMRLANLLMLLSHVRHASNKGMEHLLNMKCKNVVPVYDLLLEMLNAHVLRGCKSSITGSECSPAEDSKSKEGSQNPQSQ
Sequence of Androgen receptor (Homo sapiens) (P10275 whole entry, looked up): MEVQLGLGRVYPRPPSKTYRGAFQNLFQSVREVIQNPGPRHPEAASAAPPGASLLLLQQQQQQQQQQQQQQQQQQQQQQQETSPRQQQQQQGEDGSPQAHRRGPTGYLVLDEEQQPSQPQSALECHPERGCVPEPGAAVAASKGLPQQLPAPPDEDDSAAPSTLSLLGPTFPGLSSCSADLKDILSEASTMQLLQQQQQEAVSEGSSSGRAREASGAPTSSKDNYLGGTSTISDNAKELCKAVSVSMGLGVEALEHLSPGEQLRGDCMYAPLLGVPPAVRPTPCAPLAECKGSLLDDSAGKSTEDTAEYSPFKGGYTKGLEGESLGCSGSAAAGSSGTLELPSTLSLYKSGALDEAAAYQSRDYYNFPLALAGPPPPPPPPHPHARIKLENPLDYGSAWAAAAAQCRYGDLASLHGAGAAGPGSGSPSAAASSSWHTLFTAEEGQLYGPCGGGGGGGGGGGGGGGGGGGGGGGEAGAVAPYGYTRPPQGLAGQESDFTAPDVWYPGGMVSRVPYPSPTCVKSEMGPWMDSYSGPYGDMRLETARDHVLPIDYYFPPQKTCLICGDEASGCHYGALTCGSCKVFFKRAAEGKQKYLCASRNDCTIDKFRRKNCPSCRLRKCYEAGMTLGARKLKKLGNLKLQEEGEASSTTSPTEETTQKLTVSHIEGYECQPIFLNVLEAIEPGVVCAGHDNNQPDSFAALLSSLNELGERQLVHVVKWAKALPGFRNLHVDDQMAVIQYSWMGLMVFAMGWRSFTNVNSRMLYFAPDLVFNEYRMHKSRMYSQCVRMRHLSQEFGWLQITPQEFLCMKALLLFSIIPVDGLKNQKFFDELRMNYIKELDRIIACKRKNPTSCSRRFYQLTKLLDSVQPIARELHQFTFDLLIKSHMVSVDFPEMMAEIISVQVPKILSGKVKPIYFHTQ

Row | Structure (SMILES) | outcome [1] | Potency [2] | outcome [3] | Potency [4] | outcome [5] | Potency [6] | outcome [7] | Potency [8] | Potency [9] | outcome [10] | Potency [11] | Potency [12] | outcome [13] | Potency [14] | outcome [15] | Potency [16] | Potency [17] | outcome [18] | Potency [19] | outcome [20]
1 | C=CC(N)=O | inactive | inactive | inactive | inactive | inactive | inactive | inactive | inactive | inactive | inactive | inactive | inactive | inactive | inactive | inactive | – | – | – | – | –
2 | Cc1ccc(N)cc1N | inactive | inactive | inactive | inactive | inactive | inactive | inactive | inactive | inactive | inactive | inactive | inactive | – | inactive | inactive | inactive | – | – | – | –
3 | CCCCCCCCCCCC#N | inactive | inactive | inactive | – | inactive | inactive and 40.3 µM (active) | inactive | – | inactive | inactive | inactive | inactive | inactive | inactive | inactive | inactive | inactive | inactive | – | –
4 | C=CCO | inactive | inactive | inactive | – | inactive | inactive and 27.5 µM (active) | inactive | – | 28.5 µM (active) and inactive | inactive | inactive | – | inactive | inactive | inactive | – | inactive | – | – | –
5 | CCN(CC)CCO | inactive | inactive | inactive | inactive | inactive | inactive | inactive | – | inactive | inactive | inactive | – | inactive | inactive | inactive | inactive | – | inactive | – | –
6 | O=c1ccc(=O)[nH][nH]1 | inactive | inactive | inactive | inactive | inactive | inactive | inactive | – | inactive | inactive | inactive | – | inactive | inactive | inactive | – | – | – | inactive | –
7 | CCCC1COC(Cn2cncn2)(c2ccc(Cl)cc2Cl)O1 (configuration not stated) | inactive | 25 µM (active) and 24.5 µM (active) | – | inactive | inactive | inactive | inactive | – | inactive | inactive | inactive | inactive | inactive | 27.8 µM (active) | – | – | inactive | – | 31.2 µM (active) and 30.6 µM (active) | –
8 | CCOC(=O)c1ccccc1C(=O)OCC | inactive | inactive | – | inactive | inactive | inactive | inactive | inactive | inactive | inactive | inactive | – | inactive | inactive | inactive | – | inactive | – | – | inactive
9 | O=c1n(Cl)c(=O)n(Cl)c(=O)n1Cl | inactive | inactive | inactive | inactive | inactive | inactive | inactive | inactive | inactive | inactive | inactive | inactive | inactive | inactive | inactive | inactive | – | inactive | – | inactive
10 | CC(C)N1C(=O)c2ccccc2NS1(=O)=O | inactive | inactive | inactive | inactive | inactive | inactive | inactive | inactive | inactive | inactive | inactive | – | inactive | inactive | inactive | – | – | – | – | –
11 | Nc1ccc(Oc2ccc(N)cc2)cc1 | inactive | inactive | inactive | inactive | inactive | inactive | inactive | – | inactive | inactive | inactive | inactive | inactive | inactive | inactive | inactive | – | – | – | –
12 | CC(Oc1ccc(Cl)cc1Cl)C(=O)O (configuration not stated) | inactive | inactive | inactive | inactive | inactive | inactive | inactive | inactive | inactive | inactive | inactive | inactive | inactive | inactive | inactive | – | – | – | – | –
13 | COC(=O)NS(=O)(=O)c1ccc(N)cc1 | inactive | inactive | inactive | inactive | inactive | inactive | inactive | inactive | inactive | inactive | inactive | inactive | inactive | inactive | inactive | inactive | – | – | – | –
14 | c1cc2c3c(cccc3c1)CC2 | inactive | inactive | inactive | – | inactive | inactive | inactive | inactive | inactive | inactive | inactive | inactive | inactive | inactive | inactive | inactive | inactive | – | inactive | –
15 | O=[N+]([O-])c1ccccc1 | inactive | inactive | – | inactive | inactive | inactive | inactive | inactive | inactive | inactive | inactive | – | inactive | inactive | inactive | inactive | inactive | – | – | inactive
16 | C#CCN(C)[C@H](C)Cc1ccccc1 | inactive | inactive | – | inactive | inactive | inactive | inactive | inactive | inactive | inactive | inactive | inactive | inactive | inactive | inactive | inactive | inactive | – | – | inactive
17 | c1ccc2c(c1)oc1ccccc12 | inactive | inactive | inactive | inactive | inactive | inactive | inactive | – | inactive | inactive | inactive | inactive | inactive | inactive | inactive | inactive | – | – | – | –
18 | BrCCBr | inactive | inactive | – | inactive | inactive | inactive | inactive | inactive | inactive | inactive | inactive | inactive | inactive | inactive | inactive | inactive | inactive | inactive | – | –

Source: PubChem BioAssay (Tox21)
